KKLEB cytotox = reduces viability of KKLEB cystic fibrosis airway cells | KKLEB CF airway cells viability, ATPlite luminescence, overnight; stronger effect = lower value; cells stimulated with P. aeruginosa culture filtrate | activity change (cytotoxicity), % at 5 µM | 360,000 compounds, 0.36% hits | AID 602141;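 active means corrected activity change at or below -50% at 5 µM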
HIF-2a block = inhibitors of HIF-2a; 786-0 RCC cells HIF-2a reporter, luciferase luminescence, overnight; inhibition, % at 18.8 µM; 360,000 compounds, 0.72% hits; AID 624352;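 active means inhibition of the luminescence signal of 40% or more relative to plate controls, in a single-dose primary screen at 18.75 µM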
CF NFkB block = cystic fibrosis NF-kB activation inhibition | KKLEB NF-kB-GFP reporter, PAF-induced, GFP fluorescence overnight | inhibition, % at 5 µM | AID 588850 | 360,000 compounds, 0.86% hits;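 active means at least 50% inhibition at 5 µM, scaled per plate between neutral and stimulator controls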;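 further: PAF is a Pseudomonas aeruginosa culture filtrate used as stimulus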
Peg3 prom inh = Peg3 promoter activity inhibition | 360,000 compounds, 1.7% hits | AID 588405 | HeLa PEG-Prom luciferase reporter, luminescence, overnight | inhibition, % at 20 µM;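 active means inhibition of at least 50% at 20 µM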
ABHD5-PLIN5 inh = ABHD5-PLIN5 protein interaction inhibition. Q00G26+Q8WTS1. Split G. princeps luciferase complementation, luminescence, 4 h. inhibition, % at 4 µM. 360,000 compounds, 0.78% hits;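 active means inhibition above the mean inhibition across every tested compound plus 3 SD, cut at about 22% in these data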
Target sequence (Q00G26 whole entry, looked up): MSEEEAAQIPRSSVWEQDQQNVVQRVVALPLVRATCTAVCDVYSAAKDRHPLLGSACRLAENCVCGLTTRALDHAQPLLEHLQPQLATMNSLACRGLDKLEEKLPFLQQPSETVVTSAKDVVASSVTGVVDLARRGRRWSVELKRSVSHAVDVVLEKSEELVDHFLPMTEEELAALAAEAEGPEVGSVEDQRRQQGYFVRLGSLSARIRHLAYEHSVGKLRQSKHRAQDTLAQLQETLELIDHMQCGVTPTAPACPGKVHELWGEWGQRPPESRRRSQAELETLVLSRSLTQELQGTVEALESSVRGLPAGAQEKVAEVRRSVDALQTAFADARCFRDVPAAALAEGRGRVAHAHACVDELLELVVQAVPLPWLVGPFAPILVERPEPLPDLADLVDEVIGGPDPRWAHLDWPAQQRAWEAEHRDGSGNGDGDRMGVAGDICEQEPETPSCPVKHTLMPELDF
Target sequence (Q8WTS1 whole entry, looked up): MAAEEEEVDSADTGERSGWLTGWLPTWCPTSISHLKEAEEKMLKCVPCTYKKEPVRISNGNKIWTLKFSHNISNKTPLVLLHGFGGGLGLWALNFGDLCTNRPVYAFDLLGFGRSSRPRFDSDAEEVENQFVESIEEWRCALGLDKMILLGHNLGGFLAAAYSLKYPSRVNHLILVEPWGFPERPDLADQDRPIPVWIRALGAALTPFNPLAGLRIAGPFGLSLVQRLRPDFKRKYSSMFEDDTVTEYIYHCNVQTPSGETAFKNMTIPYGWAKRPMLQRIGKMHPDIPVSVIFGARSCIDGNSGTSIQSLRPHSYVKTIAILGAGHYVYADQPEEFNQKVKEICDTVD
Mdm2-MdmX inh = human Mdm2/MdmX binding inhibition; 330,000 compounds, 3% hits; inhibition, % at 8 µM; SaOS-2 split-luciferase Mdm2/MdmX complementation, luminescence; O15151+Q00987;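 active means inhibition of at least 50% at 8 µM in the primary screen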
Mdm2-MdmX conf = human Mdm2/MdmX binding inhibition, confirmed; inhibition, % at 8 µM; AID 489028; 10,000 compounds, 55% hits; luminescent assay; shares compounds with Mdm2-MdmX inh; in the data active means inhibition above about 40%
FLuc counter = inhibits full-length luciferase, flagging false Mdm2/MdmX hits | SaOS-2 full-length luciferase counterscreen, luminescence | shares compounds with Mdm2-MdmX inh | 6,200 compounds, 77% hits | inhibition, % at 8 µM;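 active means mean inhibition at 8 µM reaching about 37%, which flags the compound as non-specific, limit read from the data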;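 further: p53-null SaOS-2 cells with luciferase driven by a doxycycline-inducible promoter; compound on cells about two nights before reading with doxycycline added after day one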
Hits are given with their value. Hits are enriched below; roughly 4.6% of the tested compounds scored in any of these assays.

For CCOC(=O)C1(C)CCCN(C(=O)COc2ccccc2)C1 (stereo not drawn) the results were KKLEB cytotox inactive, HIF-2a block inactive, CF NFkB block inactive, Peg3 prom inh inactive and ABHD5-PLIN5 inh inactive.
`COc1cc(/C=N/NC(=O)COc2ccc(-n3cnnn3)cc2)ccc1OCC(N)=O` gave KKLEB cytotox inactive, HIF-2a block inactive, CF NFkB block inactive, Peg3 prom inh inactive, ABHD5-PLIN5 inh inactive and Mdm2-MdmX inh inactive.
For Cc1noc(-c2ccc(C(F)(F)F)cc2)c1NC(=O)Nc1ccc(Cl)cc1 the results were KKLEB cytotox inactive, HIF-2a block inactive, CF NFkB block inactive, Peg3 prom inh inactive, ABHD5-PLIN5 inh inactive, Mdm2-MdmX inh 95, Mdm2-MdmX conf 76 and FLuc counter inactive.
`COc1ccc(NC(=O)/C(C#N)=C\C=C\c2ccco2)cc1` gave KKLEB cytotox inactive, HIF-2a block inactive, CF NFkB block inactive, Peg3 prom inh inactive, ABHD5-PLIN5 inh inactive, Mdm2-MdmX inh 51, Mdm2-MdmX conf 53 and FLuc counter 58.
For COc1ccc(CC(=O)NC2CCCCCC2)c(OC)c1 the results were KKLEB cytotox inactive, HIF-2a block inactive, CF NFkB block inactive, Peg3 prom inh inactive, ABHD5-PLIN5 inh inactive and Mdm2-MdmX inh inactive.
`CN(C)CC(=O)N1c2ccccc2CCc2ccc(NC(=O)c3ccc(N)cc3)cc21` gave KKLEB cytotox inactive, HIF-2a block inactive, CF NFkB block inactive, Peg3 prom inh inactive, ABHD5-PLIN5 inh inactive and Mdm2-MdmX inh inactive.
Screening COc1ccc2c(c1)-c1c(ssc1=S)C(C)(C)N2C(=O)CSC1=NCCS1 returned KKLEB cytotox inactive, HIF-2a block inactive, CF NFkB block inactive, Peg3 prom inh inactive, ABHD5-PLIN5 inh inactive, Mdm2-MdmX inh 64 and Mdm2-MdmX conf inactive.
`OCCN1CCN(CCCN2c3ccccc3Sc3ccc(C(F)(F)F)cc32)CC1` gave KKLEB cytotox inactive, HIF-2a block inactive, CF NFkB block inactive, Peg3 prom inh 61, ABHD5-PLIN5 inh inactive, Mdm2-MdmX inh 61 and Mdm2-MdmX conf inactive.
For C[N+](C)(C)CCCCCC[N+](C)(C)C the results were KKLEB cytotox inactive, HIF-2a block inactive, CF NFkB block inactive, Peg3 prom inh inactive, ABHD5-PLIN5 inh inactive and Mdm2-MdmX inh inactive.
Screening O=C(/C=C/c1ccc(Cl)c([N+](=O)[O-])c1)Nc1cccc(NC(=O)c2ccco2)c1 returned KKLEB cytotox inactive, HIF-2a block inactive, CF NFkB block inactive, Peg3 prom inh 114.4, ABHD5-PLIN5 inh inactive, Mdm2-MdmX inh 53.1 and Mdm2-MdmX conf inactive.
`Cc1cccc(NCc2ccc(O)c3ncccc23)c1C` gave KKLEB cytotox inactive, HIF-2a block inactive, CF NFkB block inactive, Peg3 prom inh inactive, ABHD5-PLIN5 inh inactive, Mdm2-MdmX inh 74, Mdm2-MdmX conf 73 and FLuc counter 42.
Screening O=C(Nc1nc(-c2ccccn2)cs1)c1cc(S(=O)(=O)N2CCOCC2)ccc1F returned KKLEB cytotox inactive, HIF-2a block inactive, CF NFkB block inactive, Peg3 prom inh inactive, ABHD5-PLIN5 inh inactive, Mdm2-MdmX inh 53 and Mdm2-MdmX conf inactive.
For Cc1ccc(NC(=O)c2cc(N3C(=O)CCC3=O)ccc2N2CCOCC2)cc1 the results were KKLEB cytotox inactive, HIF-2a block inactive, CF NFkB block inactive, Peg3 prom inh inactive, ABHD5-PLIN5 inh inactive and Mdm2-MdmX inh inactive.
Screening Cc1cc2c(C)cc(=O)[nH]c2cc1NC(=O)CCl returned KKLEB cytotox inactive, HIF-2a block inactive, CF NFkB block inactive, Peg3 prom inh inactive, ABHD5-PLIN5 inh inactive and Mdm2-MdmX inh inactive.
For Cc1ccc2c(c1)C(=O)N1[C@H]3c4cc(C)ccc4OC[C@@H]3[C@H](c3ccccc3)[C@]1(C)C(=O)N2 the results were KKLEB cytotox inactive, HIF-2a block inactive, CF NFkB block inactive, Peg3 prom inh inactive, ABHD5-PLIN5 inh inactive, Mdm2-MdmX inh 54, Mdm2-MdmX conf 43 and FLuc counter 38.

Compound activity as filed in PubChem BioAssay.
